Mtb BioA inh: blocks M. tuberculosis BioA enzyme activity; purified M. tuberculosis BioA enzyme, plate reader; inhibition, % at 9.99 µM; 360,000 compounds, 0.096% hits; AID 602481; in the data active = inhibition above about 40%
TcdB inh: inhibitors of Clostridioides difficile toxin B glycohydrolase. 350,000 compounds, 0.24% hits. AID 652162. P18177. inhibition, % at 9.99 µM. TcdB glycohydrolase enzymatic assay, plate reader; in the data active = inhibition above about 10%
PrP UTR inh: inhibition of PrP 5' UTR reporter expression; inhibition, % (concentration not given with the values); AID 488862; cell-based PrP 5' UTR mRNA reporter, plate reader; 340,000 compounds, 0.35% hits; in the data active = inhibition above about 52%; note: 0 = median of the neutral control wells
PriA SSB inh: K. pneumoniae PriA-SSBct interaction inhibition; inhibition, % at 33 µM; AlphaScreen SSBct-PriA binding, biotinylated peptide; 430,000 compounds, 0.6% hits; in the data active = inhibition mostly above about 37%, no sharp cut-off; inactive = mostly below about 20%;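 note: plate controls were negative control peptide for no effect and reference peptide for full effect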
Mtb hypoxia rep: Mtb hypoxia fluorescent reporter inhibition | M. tuberculosis hypoxia-regulated fluorescent reporter, fluorescence | 300,000 compounds, 0.1% hits | fluorescence inhibition, % (no concentration beside the values) | AID 1159583; in the data active = fluorescence inhibition mostly above about 23%, no sharp cut-off; inactive = mostly below about 17%
FadD28 FP inh: blocks FadD28 binding to the bisubstrate probe; fluorescence polarization; 360,000 compounds, 0.22% hits; inhibition, % at 12.5 µM; in the data active = inhibition above about 8.5%, passing the limit was not always enough
* marks the source's active call; other numbers are inactive results. Only some compounds are listed: those with a hit (about 1% of all), similar ones and a draw of the others.

For O=[N+]([O-])c1cccnc1Sc1ccccc1 the results were PriA SSB inh 82.5*.
`O=C1NC(=Nc2ccccc2Cl)S/C1=C\c1cc([N+](=O)[O-])ccc1O` gave Mtb BioA inh 3.2, TcdB inh -2.5, PrP UTR inh -19.5, PriA SSB inh 3.3 and FadD28 FP inh 30.1*.
Screening S=c1[nH]nc(-c2ccccn2)n1N=Cc1ccc(Br)s1 returned PriA SSB inh 79.2*.
For Cc1c(Cl)cccc1-n1ccn(CC(N)=O)c(=O)c1=O the results were PriA SSB inh -21.0.
For O=C(Cc1ccccc1)NNC(=S)NC(=O)c1cccnc1 the results were Mtb BioA inh -0.1, TcdB inh 18.8*, PrP UTR inh -54.2, PriA SSB inh -11.4, Mtb hypoxia rep -2.6 and FadD28 FP inh -2.4.
`O=C(C1CCOCC1)N1CC[C@@H]2[C@@H](CO)Nc3ccc(-c4ccc(F)cc4)cc3[C@@H]21` gave Mtb BioA inh 15.1 and TcdB inh 10.5*.
For Cc1ncc(CO)c(C=NNc2ccc(C(F)(F)F)cn2)c1O the results were PriA SSB inh 71.7*.
Screening CN(C)C(=S)NN=C(c1ccccn1)c1ccccn1 returned PriA SSB inh 161.5*.
CC(C)(C)C1=Nn2c(nnc2-c2ccccn2)SC1 was read as PrP UTR inh -19.4, PriA SSB inh 90.2*, Mtb hypoxia rep 4.8 and FadD28 FP inh -2.8.
Cc1ccccc1-c1nc(C#N)c(N2CCC(C)CC2)o1 was read as Mtb BioA inh -3.0, TcdB inh 1.6, PrP UTR inh -17.7, PriA SSB inh 28.8, Mtb hypoxia rep 2.2 and FadD28 FP inh -2.5.
`CN(C)c1ccc(/C=C(\NC(=O)c2ccccc2)C(=O)NCCCn2ccnc2)cc1` gave Mtb BioA inh -1.7, TcdB inh -0.6, PrP UTR inh -7.4, PriA SSB inh 38.5*, Mtb hypoxia rep 0.5 and FadD28 FP inh 2.3.
For CCCN1CCCc2cc(CCNS(=O)(=O)c3cc(C)c(C)cc3OC)ccc21 the results were PriA SSB inh 60.0*.
`C[C@@H]1CN([C@@H](C)CO)C(=O)c2cccc(NC(=O)NC3CCCCC3)c2O[C@@H]1CN(C)S(=O)(=O)c1ccccc1` gave Mtb BioA inh 1.4 and TcdB inh 1.4.
`O=C(Nc1ccc(O)cc1C(=O)O)c1ccc2c(c1)C(=O)N(Cc1ccco1)C2=O` gave Mtb BioA inh -0.2, PrP UTR inh -29.1, PriA SSB inh -12.3, Mtb hypoxia rep 10.2 and FadD28 FP inh 2.6.
For C=CCn1c(N)c(C(=O)Nc2ccccc2OC)sc1=S the results were Mtb BioA inh 1.7, PrP UTR inh -25.0, PriA SSB inh -2.6, Mtb hypoxia rep 3.7 and FadD28 FP inh -1.4.
CC(C)Oc1ccc(C(CC(=O)NCc2ccco2)c2ccccc2)cc1 (stereo unspecified) was read as Mtb BioA inh 0.2, TcdB inh 0.3, PrP UTR inh 16.3, PriA SSB inh -2.7, Mtb hypoxia rep -6.4 and FadD28 FP inh -0.9.
Screening O=C(Nc1ccc(O)c(-c2nc3ccccc3o2)c1)C1(c2ccc(Br)cc2)CCCC1 returned PrP UTR inh -14.9, PriA SSB inh -15.5, Mtb hypoxia rep 12.2 and FadD28 FP inh -3.4.
Screening COc1cc(OC)c2c(-c3ccccc3)cc(=O)oc2c1C(CC(=O)N1CCN(c2ccccc2)CC1)c1ccc(N(C)C)cc1 (stereo unspecified) returned Mtb BioA inh 1.1, TcdB inh 0.7, PrP UTR inh -11.5, PriA SSB inh 32.4, Mtb hypoxia rep 2.2 and FadD28 FP inh -2.6.
For C=CCn1c(-c2ccc(OC)cc2)cnc1SCC(=O)Nc1cccc(Cl)c1 the results were PriA SSB inh 39.0*.
`COc1[nH]c(N=Cc2ccccc2)c(C#N)c1C#N` gave PriA SSB inh 7.8 and Mtb hypoxia rep -84.1.
CCn1c(=S)[nH]c2c(=O)n(C)c(=O)n(C)c21 was read as Mtb BioA inh 0.1, TcdB inh 45.6*, PrP UTR inh 2.6, PriA SSB inh -9.7, Mtb hypoxia rep 7.3 and FadD28 FP inh -2.0.
Screening CCCN1CCCc2cc(CCNC(=O)c3ccccc3)ccc21 returned PriA SSB inh 56.5.
